Test results published in PubChem BioAssay AID1445 (SRMLSC, 2008).
The whole screen tested about 220,000 compounds, of which about 910 (0.41%) were called active. This is one part of a sample in which actives are shown more often than they occur. Potency and affinity values are given separately. A number with no mark means an inactive call.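 The calls were made as follows: active = primary inhibition above the hit cutoff, then over 50% inhibition at one or more dose response concentrations (cut at about 23% in these data, passing the limit was not always enough); inconclusive = conflicting primary data, or primary hits not chosen for dose response; inactive = low primary inhibition, or under 50% at every dose.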

Each compound was assayed against Aminopeptidase N (Plasmodium falciparum (isolate 3D7)) (UniProt O96935) (assay: P. falciparum M1AAP inhibitors, biochemical, fluorogenic H-Leu-NHMec substrate, 1536-well (AID 1445;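 also: plate controls were DMSO full reaction for no effect and no enzyme background for full effect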)). Conditions: recombinant M1AAP, H-Leu-NHMec fluorogenic kinetic assay; at 30 µM, stronger effect = higher value unless noted.
Sequence of Aminopeptidase N (Plasmodium falciparum (isolate 3D7)) (O96935 whole entry, looked up): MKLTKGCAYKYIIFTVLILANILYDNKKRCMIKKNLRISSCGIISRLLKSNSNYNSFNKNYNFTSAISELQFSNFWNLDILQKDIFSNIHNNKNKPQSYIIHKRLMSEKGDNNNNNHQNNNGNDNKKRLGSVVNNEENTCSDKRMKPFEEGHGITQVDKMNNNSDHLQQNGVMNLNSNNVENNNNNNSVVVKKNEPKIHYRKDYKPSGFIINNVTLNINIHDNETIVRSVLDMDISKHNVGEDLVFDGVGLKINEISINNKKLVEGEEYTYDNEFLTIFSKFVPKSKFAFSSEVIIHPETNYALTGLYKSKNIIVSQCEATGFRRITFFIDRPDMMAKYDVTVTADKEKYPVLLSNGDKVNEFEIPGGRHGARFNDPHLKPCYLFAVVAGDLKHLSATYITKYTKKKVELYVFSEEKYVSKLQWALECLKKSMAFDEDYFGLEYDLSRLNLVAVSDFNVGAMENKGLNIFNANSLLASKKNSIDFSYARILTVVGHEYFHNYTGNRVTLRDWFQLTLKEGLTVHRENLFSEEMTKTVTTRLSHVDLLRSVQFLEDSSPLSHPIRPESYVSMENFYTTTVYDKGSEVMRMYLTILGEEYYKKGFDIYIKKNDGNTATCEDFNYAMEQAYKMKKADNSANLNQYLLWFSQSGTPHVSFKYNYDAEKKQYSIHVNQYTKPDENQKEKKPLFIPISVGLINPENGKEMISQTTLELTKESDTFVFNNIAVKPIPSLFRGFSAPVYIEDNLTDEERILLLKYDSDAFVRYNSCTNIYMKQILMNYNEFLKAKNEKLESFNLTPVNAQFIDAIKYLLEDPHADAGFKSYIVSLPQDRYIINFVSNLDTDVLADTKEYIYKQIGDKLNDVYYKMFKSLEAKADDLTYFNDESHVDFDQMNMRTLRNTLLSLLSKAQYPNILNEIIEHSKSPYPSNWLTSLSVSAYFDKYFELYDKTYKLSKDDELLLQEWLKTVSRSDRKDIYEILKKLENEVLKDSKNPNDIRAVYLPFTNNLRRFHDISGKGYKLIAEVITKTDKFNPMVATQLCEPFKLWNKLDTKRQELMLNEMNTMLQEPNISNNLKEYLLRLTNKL

Row | Compound | inhibition
1 | O=C(Nc1nccs1)c1csc2c1CCCC2 | 8.61%
2 | CCC(=O)Nc1nc(C)c(-c2csc(Nc3ccc(S(=O)(=O)Nc4cc(C)on4)cc3)n2)s1 | 6.43%
3 | Cc1oc(S(=O)(=O)N(C)C)cc1C(=O)Nc1ccc(F)cc1 | 0.82%
4 | CC(C)NS(=O)(=O)c1ccc(CCC(=O)NCc2cccnc2)cc1 | 3.94%
5 | O=C(Nc1ccccn1)c1cccs1 | 3.97%
6 | Cc1ccc(N/C=C2/Sc3ccccc3NC2=O)cc1 | -2.38%
7 | Nc1cc(N)nc(SCc2cccnc2)n1 | -6.1%
8 | CC1=CCC2C(=O)N(c3ccc(S(N)(=O)=O)cc3)C(=O)C2C1 (configuration not stated) | 2.35%
9 | CCN(CC)S(=O)(=O)c1cccc(-c2n[nH]c(=S)n2/N=C/c2ccc(OC)cc2)c1 | 13.1%
10 | C=CCn1c(CNc2ccc(C)cc2)nnc1SCC(=O)N/N=C/c1ccc(O)cc1 | 14.4%
11 | Cc1cc(C)c2c(-n3cccc3)c(C(=O)O)sc2n1 | 12.2%
12 | Cc1nc(N)nc(Cl)c1Cc1ccc(Cl)cc1 | 0.71%
13 | COc1ccc(/C=C/C(=O)c2ccc(Cl)s2)cc1O | 9.54%
14 | Cc1nc(N)nc(-c2ccccc2O)n1 | 7.96%
15 | CCc1nnc(NC(=O)C2CCCN(c3nc(C)cc(C)n3)C2)s1 (configuration not stated) | 3.57%
16 | Cc1ccccc1Cn1nnc2c1C(=O)c1ccccc1C2=O | -4.07%
17 | COc1ccc(NC(=O)CSc2nnc(Cc3cccn3C)n2-c2ccc(F)cc2)cc1 | 23.8% (active)
18 | CCCn1cc(S(=O)(=O)CC(=O)N2CCc3ccccc32)c2ccccc21 | -2.1%
19 | CCCN(CC1CC1)C(=S)NC(=O)C1CC1 | 3.89%
20 | CN(C)CCCNc1ncnc2scc(-c3ccccc3)c12 | -12.9%
21 | CCCS(=O)(=O)N1CCN(C(=O)c2ccco2)CC1 | 12.4%

Row | Compound | inhibition
22 | Cc1ccc(Cn2cccc(-c3nc4ccccc4s3)c2=O)cc1 | 10.1%
23 | CCOC(=O)c1c(-c2ccc(F)cc2)csc1NC(=O)c1c(-c2ccccc2)noc1C | 0.4%
24 | CC(=O)NC(=S)NNC(=O)COc1ccc([N+](=O)[O-])cc1 | -19.9%
25 | O=C(COC(=O)Cc1ccc(F)cc1)NCc1ccco1 | 4.03%
26 | CCN(CC)Cc1ccc(NC(=O)c2sc3cc(Cl)ccc3c2Cl)cc1 | 5.72%
27 | O=C1c2ccccc2C(=O)N1Cc1nc2ccccc2o1 | 13%
28 | N=c1c(C(=O)NCc2ccc(F)cc2)cc2c(=O)n3ccccc3nc2n1CCCN1CCOCC1 | 5.69%
29 | CCOC(=O)c1c(-c2ccc(C)o2)csc1NC(=O)CSc1ncn[nH]1 | 0.41%
30 | CC1(C)CC(=O)C(C=Nc2ccccc2)=C(O)C1 | 2.69%
31 | O=C(CCCN1C(=O)/C(=C/c2ccccc2Cl)SC1=S)NNC(=O)c1cccnc1 | 2.83%
32 | O=c1c2ccccc2nc(SCc2cn3ccsc3n2)n1-c1ccc(F)cc1 | -8.24%
33 | CCc1cc2c(-n3nc(C)cc3C)ncnc2s1 | 4.83%
34 | Cc1cnc(C)c(N2CCC(C(=O)NCc3cccs3)CC2)n1 | 3.94%
35 | CCOC(=O)c1cc(C(=O)c2ccccc2O)cn2c(=O)c3c(C)c(C)sc3nc12 | 13.9%
36 | COc1ccc(NC(=O)Nc2cccc(Cl)c2Cl)c(OC)n1 | 4.95%
37 | Cc1nc2ccccc2c(=O)n1NC(=O)C1CCCCC1 | 0.92%
38 | CN(C1CCCCC1)S(=O)(=O)c1ccccc1 | -1.57%
39 | CCS(=O)(=O)N1CCC(C(=O)NCc2ccc3c(c2)OCO3)CC1 | 21.3%
40 | COc1ccc(-n2c(NC(=O)c3ccco3)c(C#N)c3nc4ccccc4nc32)cc1 | 3.92%
41 | NS(=O)(=O)c1ccc(NC(=O)COC(=O)CCNC(=O)NC23CC4CC(CC(C4)C2)C3)cc1 | 2.67%
42 | N#Cc1c(-c2ccccc2)nc(SCC(=O)Nc2nnc(C(F)(F)F)s2)[nH]c1=O | 17.8%

Row | Compound | inhibition
43 | CC1=CC(c2ccccc2)n2nc(NS(=O)(=O)c3ccc(C)cc3)nc2N1 (configuration not stated) | 9.04%
44 | O=C(O)CCN1C(=O)/C(=C\c2ccc(-c3nc4ccccc4s3)o2)SC1=S | 20.7%
45 | O=c1c2ccccc2nc(COc2ccccc2)n1/N=C/c1ccc(O)c(O)c1 | 14.6%
46 | CC(=O)Nc1cccc(NC(=O)C2CCCN2C(=O)Nc2ccccc2C)c1 (configuration not stated) | -3.25%
47 | O=S(=O)(Nc1cccc(S(=O)(=O)N2CCCCCC2)c1)c1ccccc1 | -2%
48 | CCOc1ccc(OCCCC(=O)NC2=NCCS2)cc1 | -1.08%
49 | CC(=O)N1CCc2cc(S(=O)(=O)CCC(=O)Nc3ccc4c(c3)OCCO4)ccc21 | 7.36%
50 | Cc1oc(C)c2c(=O)ccc3c(c12)OC(N)=C(C#N)C3c1ccc(F)cc1 (configuration not stated) | 3.21%
51 | C/C(CC(=O)Nc1cccc(C(F)(F)F)c1)=N/NC(=O)C(=O)NCCO | 8.99%
52 | Cc1ccc(CNC(=O)C2CCCN(S(=O)(=O)c3cccnc3)C2)cc1 (configuration not stated) | 13%
53 | O=C(O)CCCC(=O)Nc1cc([N+](=O)[O-])ccc1O | 7.33%
54 | S=C(c1ccc(Br)cc1)N1CCN(Cc2ccccc2)CC1 | 12.5%
55 | O=C(O)CCc1ccc(-c2ccccc2)n1NC(=O)c1ccco1 | 3.09%
56 | COc1ccccc1C(=O)Nn1c(C2CCC2)nc2ccccc2c1=O | 28.5%
57 | Cc1cc(-c2nnc(SCC(=O)Nc3nc(-c4ccccc4)cs3)o2)no1 | 17.1%
58 | COc1ccc(N2CCN(Cc3nc4ccsc4c(=O)[nH]3)CC2)cc1 | 13.2%
59 | C=CCNC(NC(=O)c1ccccc1)(C(=O)OCC)C(F)(F)F (configuration not stated) | -7.27%
60 | O=C(O)COc1c(-c2ccco2)oc2ccccc2c1=O | 9.28%
61 | COc1cccc(OC)c1C(=O)Nn1c(-c2cccc(C)c2)nc2ccccc2c1=O | 6.13%
62 | CCN(CC)c1ccc(/C=C2/C(=O)ON=C2C)cc1 | 15.8%
